“And” between values parts separate entries of the source, which are not always exact repeats. Equal entries are not always repeated. About 6,900 (3.6%) of roughly 190,000 compounds were called active. No stated cut-off is given here; in the data, active means inhibition above about 50%; inactive means the rest. The full list was thinned out, with actives kept by preference. The source holds several records for some structures; these can differ, active in one and inactive in another.
What follows are compounds tested against Huntingtin (Homo sapiens) (UniProt P42858) (assay: mutant huntingtin-calmodulin interaction inhibitors – biochemical, AlphaScreen, primary screen (AID 1671202;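 on inhibition: 0% = both proteins with DMSO and 100% = one protein alone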)). Conditions: AlphaScreen His-mHTT/GST-CaM binding, luminescence; at 15 µM, stronger effect = higher value.
Huntingtin (Homo sapiens), sequence (P42858 whole entry, looked up, stated change not applied): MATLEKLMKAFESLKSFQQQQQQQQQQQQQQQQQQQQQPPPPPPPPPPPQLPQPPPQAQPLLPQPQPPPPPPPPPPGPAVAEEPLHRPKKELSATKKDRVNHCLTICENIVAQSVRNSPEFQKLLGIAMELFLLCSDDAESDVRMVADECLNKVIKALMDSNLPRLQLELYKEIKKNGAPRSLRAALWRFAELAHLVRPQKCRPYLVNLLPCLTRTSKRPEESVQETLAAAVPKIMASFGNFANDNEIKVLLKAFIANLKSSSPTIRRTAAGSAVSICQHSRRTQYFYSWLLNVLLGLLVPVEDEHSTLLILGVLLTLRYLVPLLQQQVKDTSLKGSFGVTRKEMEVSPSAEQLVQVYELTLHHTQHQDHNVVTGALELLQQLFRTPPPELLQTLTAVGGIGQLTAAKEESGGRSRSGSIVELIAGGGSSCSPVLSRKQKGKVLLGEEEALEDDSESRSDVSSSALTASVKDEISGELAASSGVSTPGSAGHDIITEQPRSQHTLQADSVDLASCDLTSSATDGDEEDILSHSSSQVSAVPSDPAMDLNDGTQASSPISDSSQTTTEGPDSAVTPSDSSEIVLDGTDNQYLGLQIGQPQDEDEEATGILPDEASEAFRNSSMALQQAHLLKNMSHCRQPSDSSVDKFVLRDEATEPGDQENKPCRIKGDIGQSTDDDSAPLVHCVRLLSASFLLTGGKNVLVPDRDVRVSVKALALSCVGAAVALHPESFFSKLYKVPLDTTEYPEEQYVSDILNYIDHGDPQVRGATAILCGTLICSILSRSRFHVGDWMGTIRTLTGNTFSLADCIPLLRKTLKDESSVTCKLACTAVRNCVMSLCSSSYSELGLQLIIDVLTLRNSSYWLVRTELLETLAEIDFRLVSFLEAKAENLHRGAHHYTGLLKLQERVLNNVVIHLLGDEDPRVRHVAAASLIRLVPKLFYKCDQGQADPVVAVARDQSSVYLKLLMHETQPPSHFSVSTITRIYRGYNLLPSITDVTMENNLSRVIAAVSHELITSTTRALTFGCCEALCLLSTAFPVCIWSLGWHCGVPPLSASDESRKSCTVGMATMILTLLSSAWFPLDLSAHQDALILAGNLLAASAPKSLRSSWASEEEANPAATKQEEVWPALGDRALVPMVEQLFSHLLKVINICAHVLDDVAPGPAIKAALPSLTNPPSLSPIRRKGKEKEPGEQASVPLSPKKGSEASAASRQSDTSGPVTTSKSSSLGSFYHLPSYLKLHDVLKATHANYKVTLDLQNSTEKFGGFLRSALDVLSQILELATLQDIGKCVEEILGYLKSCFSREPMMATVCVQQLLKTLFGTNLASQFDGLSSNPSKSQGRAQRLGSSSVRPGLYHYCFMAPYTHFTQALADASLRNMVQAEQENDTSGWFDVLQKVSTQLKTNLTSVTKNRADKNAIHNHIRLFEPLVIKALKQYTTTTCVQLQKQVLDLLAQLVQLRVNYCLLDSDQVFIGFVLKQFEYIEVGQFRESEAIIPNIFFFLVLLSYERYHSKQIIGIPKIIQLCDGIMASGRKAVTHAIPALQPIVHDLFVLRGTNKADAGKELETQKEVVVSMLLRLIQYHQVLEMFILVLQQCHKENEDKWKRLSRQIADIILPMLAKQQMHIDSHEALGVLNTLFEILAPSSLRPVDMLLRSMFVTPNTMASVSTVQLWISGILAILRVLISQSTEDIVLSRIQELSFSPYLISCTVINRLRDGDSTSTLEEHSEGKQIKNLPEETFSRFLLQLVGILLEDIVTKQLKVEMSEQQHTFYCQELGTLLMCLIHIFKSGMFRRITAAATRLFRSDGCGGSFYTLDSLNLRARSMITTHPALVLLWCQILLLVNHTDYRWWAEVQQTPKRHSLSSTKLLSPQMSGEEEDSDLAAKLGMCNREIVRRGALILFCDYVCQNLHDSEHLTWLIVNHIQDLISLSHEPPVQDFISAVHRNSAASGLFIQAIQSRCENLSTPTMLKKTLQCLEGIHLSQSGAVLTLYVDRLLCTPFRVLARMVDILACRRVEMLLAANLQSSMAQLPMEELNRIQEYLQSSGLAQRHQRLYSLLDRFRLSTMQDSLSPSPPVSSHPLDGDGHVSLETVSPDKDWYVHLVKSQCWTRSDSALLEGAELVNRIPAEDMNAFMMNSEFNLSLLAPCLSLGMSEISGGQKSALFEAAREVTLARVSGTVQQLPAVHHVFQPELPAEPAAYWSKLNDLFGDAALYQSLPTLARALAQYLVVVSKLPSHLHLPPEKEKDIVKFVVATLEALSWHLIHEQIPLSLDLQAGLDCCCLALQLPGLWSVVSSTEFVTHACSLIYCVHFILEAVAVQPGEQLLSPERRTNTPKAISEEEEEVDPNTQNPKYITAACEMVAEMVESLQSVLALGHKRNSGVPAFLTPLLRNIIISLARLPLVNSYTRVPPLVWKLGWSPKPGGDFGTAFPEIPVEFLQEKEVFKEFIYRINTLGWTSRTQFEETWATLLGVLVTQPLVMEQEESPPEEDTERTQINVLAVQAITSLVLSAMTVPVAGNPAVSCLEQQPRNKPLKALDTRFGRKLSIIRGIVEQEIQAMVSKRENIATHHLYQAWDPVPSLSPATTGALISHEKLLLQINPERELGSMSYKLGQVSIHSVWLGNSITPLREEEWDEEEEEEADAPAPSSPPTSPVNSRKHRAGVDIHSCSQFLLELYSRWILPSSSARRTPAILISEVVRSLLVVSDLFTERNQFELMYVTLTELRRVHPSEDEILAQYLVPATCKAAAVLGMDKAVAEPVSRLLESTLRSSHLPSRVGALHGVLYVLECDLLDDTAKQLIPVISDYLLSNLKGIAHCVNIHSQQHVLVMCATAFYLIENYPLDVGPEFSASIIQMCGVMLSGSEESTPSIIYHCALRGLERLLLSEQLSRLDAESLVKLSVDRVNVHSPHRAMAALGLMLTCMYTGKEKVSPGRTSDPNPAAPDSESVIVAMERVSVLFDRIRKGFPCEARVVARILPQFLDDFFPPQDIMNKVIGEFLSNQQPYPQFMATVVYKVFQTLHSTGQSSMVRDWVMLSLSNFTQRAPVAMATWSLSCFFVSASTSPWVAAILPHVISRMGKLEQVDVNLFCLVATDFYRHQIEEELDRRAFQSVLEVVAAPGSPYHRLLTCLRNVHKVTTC

| Structure (SMILES) | inhibition |
| --- | --- |
| CCc1nn(-c2ccc(F)cc2)c(CC)c1C(=O)N1CCN(C)CC1 | 9.8% (inactive) |
| CCC(Sc1nc2n[nH]c(C)c2c(=N)n1-c1ccc(Br)cc1)C(=O)NCCOC (stereo unspecified) | 75% (active) |
| COc1ccc(C2C(C(=O)Nc3ccc(Cl)cc3)=C(C)Nc3nnnn32)cc1 (stereo unspecified) | 23% (inactive) |
| Cc1ccc2[nH]c3c(c2c1)CCCC3O (stereo unspecified) | 19.3% (inactive) |
| Cc1cc(-c2[nH]c3c(c2-c2cc(C)sc2C)c(=O)n(C)c(=O)n3C)c(C)s1 | -3% (inactive) |
| CC(=O)Nc1nc(C)c(-c2csc(Nc3ccc(S(N)(=O)=O)cc3)n2)s1 | 52.1% (active) |
| Cc1cc(C)c(NC(=O)CNC(C)(C)C)c(C)c1 | -2.1% (inactive) |
| O=S1(=O)c2ccccc2S(=O)(=O)N1c1cc(F)ccc1F | 6% (inactive) |
| O=C1CC(c2ccccc2)=NN1c1ccc([N+](=O)[O-])cc1 | 91% (active) |
| COc1ccccc1CCC(=O)N1CCCn2nc(-c3cccc(C)c3)cc2C1 | 68.3% (active) |
| COc1cccc(CN2COc3ccc4c(c3C2)OC(=Cc2cccnc2)C4=O)c1 | 3.4% (inactive) |
| COc1cc(/C=C2\C(=O)Nc3ccc(Br)cc32)ccc1O | 100% (active) |
| Cc1cc(C)nc(SCC(=O)c2ccc(Cl)cc2)n1 | 1.3% (inactive) |
| CCNC(=O)C1Cc2ccc(OC)cc2N2CCN(c3ccccc3OC)CC12 (stereo unspecified) | 47% (inactive) |
| N#Cc1ccc(C2=COC3(CCCN(C(=O)c4ccccc4)C3)C2)cc1 (stereo unspecified) | 2.5% (inactive) |
| COC(=O)c1ccc(NC(=O)C(c2ccccc2)n2cccc2)cc1 (stereo unspecified) | 75.5% (active) |
| Oc1ccc(N=Nc2nccs2)c(O)c1 | 99.9% (active) |
| O=C(c1ccco1)N1CCCC(c2nncn2-c2ccccc2)C1 (stereo unspecified) | 8.27% (inactive) |
| Cc1ccc(N=Cc2ccc(Cl)cc2Cl)c(O)c1 | 12% (inactive) |
| COc1ccc2oc(=O)c(-c3csc(Nc4cccc(C(C)=O)c4)n3)cc2c1 | 2% (inactive) |
| O=C(c1cccs1)N1CCN(c2cc(-c3cccnc3)[nH]n2)CC1 | -4.79% (inactive) |
| COc1ccc(Cl)cc1C(=O)N1CCn2c(C)nnc2C1 | -9.2% (inactive) |
| Cc1ccc(C)c(NC(=O)Cc2ccccc2)c1 | 0.9% (inactive) |
| COc1ccc(NC(=O)N2CCC(Cc3ccccc3)CC2)cc1 | -3.2% (inactive) |
| Cc1ccc(S(=O)(=O)Nc2cc(S(=O)(=O)O)c(N)c3c2C(=N)c2ccccc2C3=O)cc1 | 94% (active) |
| O=C(Nc1ccccc1I)c1ccccc1F | -15.8% (inactive) and -24% (inactive) |

| Structure (SMILES) | inhibition |
| --- | --- |
| CC(C)n1c(C2CCN(C(=O)C3(c4ccccc4)CC3)C2)nc2ccncc21 (stereo unspecified) | 1.58% (inactive) |
| COc1ccc(C2=NN(C(C)=O)C(c3cc4cc(C)ccc4nc3Cl)C2)cc1OC (stereo unspecified) | -3% (inactive) |
| CCN1CCN(c2ncc3c(n2)CCN(Cc2cc(OC)c(OC)cc2OC)C3)CC1 | 23.9% (inactive) |
| CSc1cccc(NC(=O)NCCNc2cc(-n3ccnc3C)nc(C)n2)c1 | 99.9% (active) |
| O=C1CS/C(=C(\C(Cl)=C(Cl)Cl)[N+](=O)[O-])N1c1ccc(Cl)cc1 | 33% (inactive) |
| O=C(NCCN1CCOCC1)Nc1ccccc1F | -6.5% (inactive) |
| Cc1cccc(-c2cc(C3CCN(S(=O)(=O)c4cccc(C#N)c4)CC3)[nH]n2)c1 | 7.83% (inactive) |
| COCCCNC(=O)C1CCN(c2nnc(-c3ccccc3)o2)CC1 | 2.64% (inactive) |
| CCCCN(C)C(=O)C1CCCN(c2ncccc2-c2noc(C3CCC3)n2)C1 (stereo unspecified) | 23.9% (inactive) |
| O=S1(=O)CC(N2CCC(Cc3ccccc3)CC2)CN1Cc1ccccc1 (stereo unspecified) | 19.9% (inactive) |
| COc1ccc(C2=NOC(C(=O)N3CCN(c4ccccc4)CC3)C2)cc1 (stereo unspecified) | -6.03% (inactive) |
| CN(C)c1ccc(C(=O)N2N=C(c3ccc(Br)cc3)CC2(O)C(F)(F)F)cc1 (stereo unspecified) | 13% (inactive) |
| O=C(CSc1nnc(-c2ccco2)n1-c1ccccc1)Nc1ccc(F)cc1 | 11.2% (inactive) |
| CCN(CC)C(=O)CC(c1ccc2c(c1)OCO2)c1c(OC)cc(OC)c2c(-c3ccccc3)cc(=O)oc12 (stereo unspecified) | 74.9% (active) |
| O=C(Nc1c2c(nn1-c1ccc(Cl)cc1)CSC2)c1ccc(F)cc1 | 21% (inactive) |
| CCOc1cccc2cc(C(=O)Nc3nnc(-c4csc(C)n4)o3)oc12 | 54.6% (active) |
| COc1cccc(C(=O)NCC2Cc3cc(OC)ccc3O2)c1 (stereo unspecified) | -0.8% (inactive) |
| Fc1ccc(CSc2nnnn2-c2ccc3c(c2)OCO3)cc1 | -29% (inactive) |
| COc1ccc(C=C2Oc3cc(OC(=O)c4ccc5c(c4)OCO5)ccc3C2=O)c(OC)c1OC | 3.6% (inactive) |
| O=C(CCC(=O)N1CC2CCCN2c2ccccc21)NCCCN1CCCC1 (stereo unspecified) | 71.5% (active) |
| O=S(=O)(c1cccnc1)N1CCN(c2ccc(-c3cccs3)nn2)CC1 | -2.7% (inactive) |
| O=C(COc1coc(CN2CCc3ccccc32)cc1=O)NCc1ccco1 | 19.5% (inactive) |
| Cc1cc2c(N3CCC(C(=O)Nc4cccc(C(F)(F)F)c4)CC3)nccc2s1 | 80.9% (active) |
| COc1cc(OC)cc(C(=O)Nc2nc(C)c(C)s2)c1 | 9.5% (inactive) |
| CN1CCN(CC(=O)Nc2c3c(nc4ccccc24)N(c2ccccc2)CC3)CC1 | -4% (inactive) |
| COc1cccc2cc(-c3cc(=O)oc4cc5c(cc34)CCCC5)oc12 | -2.8% (inactive) |

| Structure (SMILES) | inhibition |
| --- | --- |
| c1ccc2[nH]c(-c3nc4ccccc4[nH]3)nc2c1 | 7.27% (inactive) |
| COc1ccc(-c2c(C)c3ccc(O)c(CN4CCCC4)c3oc2=O)cc1OC | 2.3% (inactive) |
| C=CCOc1ccc(/C=C2\SC(=O)N(c3ccccc3)C2=O)cc1OC | 3% (inactive) |
| CC1CC(=O)Nc2c1c(NC(=O)c1ccc3c(c1)OCO3)nn2C (stereo unspecified) | -9.4% (inactive) |
| CC1=Nc2c(ccc3cccnc23)C1(C)C | 66.6% (active) and 14.1% (inactive) |
| Cc1ccc(CNC(=O)c2ccnc(N3CCNC(c4ccccc4)C3)c2)cc1 (stereo unspecified) | 35.5% (inactive) |
| O=C(CCn1c(=O)c2sccc2n(Cc2cccc(Cl)c2)c1=O)NCc1ccccc1 | -2% (inactive) |
| COc1ccc(Cl)cc1C(=O)N1CCN(c2cccc(Cl)c2)CC1 | -0.4% (inactive) |
| COc1ccc(C=C2Oc3c(ccc(OC(=O)N4CCOCC4)c3C)C2=O)cc1OC | 1.6% (inactive) |
| CCN(c1ccc(F)cc1)S(=O)(=O)c1ccc2[nH]cc(C(=O)NCCN(C)C)c(=O)c2c1 | 3% (inactive) |
| CC(Cc1c[nH]c2ccccc12)NC(=O)c1ccncc1 (stereo unspecified) | 2.9% (inactive) and 3% (inactive) |
| O=C1CSC(c2ccccc2[N+](=O)[O-])N1c1ccc(Br)cc1 (stereo unspecified) | 28% (inactive) |
| O=[N+]([O-])c1ccc(C=Nc2ccc(N=Cc3ccc([N+](=O)[O-])cc3)cc2)cc1 | 4% (inactive) |
| CCCCCCN1C[C@H](O)[C@@H](n2cc(C3CC3)nn2)C[C@@H]1c1ccc(Cl)cc1 | 72.7% (active) |
| O=C(COc1ccccc1)Nc1nc2ccccc2s1 | -8.3% (inactive) |
| CCC(CC)C(=O)Nc1ccc(Br)cc1F | -9.3% (inactive) |
| Cc1cccc(N=C/C=C/c2ccc([N+](=O)[O-])cc2)c1 | 72% (active) |
| O=C(NCc1[nH]nc2ccccc12)c1ccc(Br)o1 | -1.8% (inactive) |
| CCNc1cc(NCCNC(=O)c2cccc(F)c2)nc(C)n1 | -7.5% (inactive) |
| COc1cccc(N=Cc2cc(Br)ccc2O)c1 | 13% (inactive) |
| CS(=O)(=O)N1CCc2cc(NC(=O)Nc3ccccc3)ccc21 | 12.4% (inactive) |
| COc1ccc(CN(CC(=O)NCCc2ccccc2)S(=O)(=O)c2cccnc2)cc1 | -5.6% (inactive) |
| COc1ccc(NC(=O)c2ccc(OC)cc2)cc1 | -2% (inactive) |
| O=S(=O)(c1cccc(Cl)c1Cl)N1CCN(c2cc(N3CCCC3)ncn2)CC1 | 2.9% (inactive) |
| COc1ccc([N+](=O)[O-])cc1NC(=O)CC(C)C | -0.3% (inactive) |
| Cc1ccccc1Cc1c(C)nc2c(C(=O)NC3CCCCC3)cnn2c1C | 3% (inactive) |

| Structure (SMILES) | inhibition |
| --- | --- |
| O=C1C2C3C=CC(C4CC34)C2C(=O)N1CC1CCCO1 (stereo unspecified) | 0.3% (inactive) |
| O=C1c2ccccc2C(=O)c2c(NC(=O)c3c(F)cccc3F)cccc21 | 1% (inactive) |
| Cc1ccccc1NC(=O)NCc1ccsc1 | -8.6% (inactive) |
| COc1ccc(C2CC(O)(c3ccccc3)Oc3cc(C)cc(C)c32)cc1 (stereo unspecified) | 77.7% (active) |
| Cn1cc(C(NS(=O)(=O)c2ccc(Cl)cc2)C(Cl)(Cl)Cl)c2ccccc21 (stereo unspecified) | 77% (active) |
| C=CCc1ccc(OCC(=O)NCCC2=CCCCC2)c(OC)c1 | -16% (inactive) |
| COc1cc(OC)c2c(c1C(CCN1CCCCC1)c1ccc(N(C)C)cc1)OC(=O)CC2c1ccc(N(C)C)cc1 (stereo unspecified) | 76.8% (active) |
| Cn1cccc1/C=N/NC(=O)CCCCCCC(=O)N/N=C/c1cccn1C | inactive |
| NNc1ncnc2sc3c(c12)CCCC3 | 100% (active) |
| Cn1nc(COc2ccccc2)c2c1CCN(C(=O)Nc1ccc(F)cc1F)C2 | 22.3% (inactive) |
| NS(=O)(=O)c1ccc(NC(=O)CSc2nc3sc4c(c3c(=O)[nH]2)CCC4)cc1 | 5% (inactive) |
| CCOc1ccc(/C=C2/N=C(c3ccc(Cl)cc3)OC2=O)cc1OCC | -5% (inactive) |
| O=C1/C(=C/c2ccc([N+](=O)[O-])cc2)C=C(c2ccccc2)N1c1cccc([N+](=O)[O-])c1 | 28% (inactive) |
| Cc1cccc(-c2nc(C3CCN(C(=O)Cc4ccccc4Br)CC3)no2)c1 | -7.4% (inactive) |
| CC1CN(C(=O)C2(c3ccccc3)CC2)CC1c1nc(-c2cccnc2)no1 (stereo unspecified) | 29.4% (inactive) |
| Cc1cc(OCC(=O)Nc2c(C)cccc2C)ccc1Cl | -6.2% (inactive) |
| COc1cc(CN2CCc3nc(N4CCCC4)ncc3C2)cc(OC)c1OC | 11.5% (inactive) |
| O=C(NC1CC2CC1N(C(=O)c1cccc(C(F)(F)F)c1)C2)c1cccs1 (stereo unspecified) | 0.72% (inactive) |
| Cc1cc(C)nc(NC(=O)c2cccc(F)c2)c1 | -6.5% (inactive) |
| COc1ccccc1C1(CCNCc2ccc3c(c2)OCO3)CCOC(C)(C)C1 (stereo unspecified) | 3.46% (inactive) |
| CCCc1ccc(OCC(=O)c2ccc(O)c(C)c2O)cc1 | 80.4% (active) |
| CCOc1ccccc1NC(=O)N1CC2CN(S(=O)(=O)c3ccc(C)cc3)CC(C1)O2 | -6.22% (inactive) |
| O=C(c1ncn[nH]1)N1CCN(Cc2ccccc2)CC1 | 90.3% (active) |

Reference: PubChem BioAssay AID1671202 (University of Kansas High Throughput Screening Laboratory, 2021)
